Assay outcomes from PubChem BioAssay.
GPT2 inhibitor = blocks human glutamate pyruvate transaminase 2 | Q8TD30 | 100,000 compounds, 0.25% hits | Recombinant GPT2, coupled pyruvate oxidase/HRP Amplex Red fluorescence | Potency, µM (doses to about 57.7 µM), for inactives: at the top dose activity change, negative = inhibition, actives largely listed as inhibitors; further: nearly all actives have a fitted effect of over 60% in size
Target sequence (Q8TD30 whole entry, looked up): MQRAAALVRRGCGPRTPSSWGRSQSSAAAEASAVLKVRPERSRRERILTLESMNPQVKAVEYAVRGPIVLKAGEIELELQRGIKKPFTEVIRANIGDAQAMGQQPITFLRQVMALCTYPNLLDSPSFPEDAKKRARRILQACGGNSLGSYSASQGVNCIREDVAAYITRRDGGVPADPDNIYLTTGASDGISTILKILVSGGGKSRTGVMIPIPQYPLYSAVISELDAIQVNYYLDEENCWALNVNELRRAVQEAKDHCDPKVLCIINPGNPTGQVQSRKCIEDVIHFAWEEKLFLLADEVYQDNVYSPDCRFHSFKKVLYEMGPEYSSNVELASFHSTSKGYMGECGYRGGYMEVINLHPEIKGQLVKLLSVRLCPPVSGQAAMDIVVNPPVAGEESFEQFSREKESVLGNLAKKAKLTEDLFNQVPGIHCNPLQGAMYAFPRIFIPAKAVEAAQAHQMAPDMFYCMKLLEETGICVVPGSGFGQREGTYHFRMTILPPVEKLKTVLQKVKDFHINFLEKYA
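Recombinant GPT2 (10ng/uL) with 250uM a-KG and 2mM L-alanine, 30 min at room temperature, in HEPES pH 7.5 buffer. Pyruvate detected by pyruvate oxidase/HRP/Amplex Red fluorescence after 30 min in the dark; AOA (50uM) as positive control.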
FLuc inh = Photinus pyralis luciferase inhibition | 76,000 compounds, 2.5% hits | Potency, µM (highest dose often 115 µM), actives largely listed as inhibitors | AID 1347043 | P08659 | purified P. pyralis luciferase, luminescence, biochemical; further: nearly all actives have a fitted effect of over 65% in size
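Luminescence read by CCD imager after adding enzyme (10nM final) to wells holding compound, titrated in qHTS. Substrates 10uM each D-luciferin and ATP; buffer 50mM Tris acetate pH 7.5, 10mM Mg acetate, Tween-20, BSA.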
HEK293 tox = cytotoxic compounds in HEK 293 cells; Potency, µM (titrated, usually from 115 µM), without a hit: top-dose activity change, negative = cytotoxicity, actives largely listed as inhibitors; 94,000 compounds, 6.6% hits; HEK 293 viability, ATP luminescence (CellTiter-Glo), 48-72 h; further: nearly all actives have a fitted effect of over 60% in size
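Cells seeded first (HEK 293, 250 cells/well), then compound added by pintool. Incubation ran 48 or 72 hr at 37 degree Celsius. CellTiter-Glo was added and luminescence imaged after 10 min at room temperature.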
NIH3T3 tox = kills NIH 3T3 cells; NIH 3T3 viability, CellTiter-Glo ATP luminescence, 48-72 h; Potency, µM (series often up to 96.7 µM), for inactives: top-dose activity change, negative = cytotoxicity, most hits filed as inhibitors; 94,000 compounds, 4.3% hits; further: nearly all actives have a fitted effect of over 55% in size
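Cells were seeded at 400 per well, treated with pin-transferred compound, and kept 48 or 72 hr at 37 °C before CellTiter-Glo addition and luminescence imaging of cellular ATP.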
NPR1 antag = human Npr1 receptor antagonism; 76,000 compounds, 1.6% hits; P16066; Potency, µM (doses to about 46.3 µM), for inactives: at the highest dose activity change, negative = inhibition, usual class: inhibitors; HEK293 hNpr1 GloSensor cGMP, ANP-stimulated luminescence; calls by dose curve; further: nearly all actives have a fitted effect of over 60% in size
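HEK293 cells stably expressing human Npr1 and cGMP GloSensor pGS-40F, loaded 2 h with 2% GloSensor reagent, given compound 30 min at room temperature. Luminescence read before and 20 min after 0.1 nM hNppA.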
Numbers without * were called inactive; i = inactive; ? = inconclusive; · = no result shown; ! = a repeat was not active; [ ] = remark or other dose. Rows were chosen to be rich in hits. Some 10% of all compounds tested hit in one or more screens of this group. Unless noted, the call rests on the fitted dose curve; in most records, active means well fitted curve in the direction sought with a large enough effect; inconclusive means small, poorly fitted or top-dose-only effect, or another doubt; inactive means no such curve, though single readings can be large; an effect the other way counts as inactive or inconclusive. On the % scale 0 is the no-effect control and ±100 the full control effect; potency means the concentration at half of the fitted maximal effect.

SMILES	GPT2 inhibitor	FLuc inh	HEK293 tox	NIH3T3 tox	NPR1 antag
CC(=O)Nc1cccc(-c2cc3c(ccn3Cc3ccncc3)c(N3CCOCC3)n2)c1	4%[88.5 µM]	i	-18%[172 µM]	?	2%[70.6 µM]
COc1ccccc1Cn1c(=O)c(C(=O)NCc2ccc3c(c2)OCO3)nc2cccnc21	-20%	·	?	?	·
O=C(Nc1ccc(Cl)cc1)NC1CCN(Cc2cccc(-c3cccs3)c2)CC1	-20%	·	20µM*	13µM*	·
COc1ccc(OC)c(CN2CCNc3cc(Nc4ccccc4)ncc3C2)c1	i	22µM*	?	35µM*	-27%[70.6 µM]
COc1ccc(-c2cc(N3CCCN(C(=O)c4ccc(C(C)(C)C)cc4)CC3)n[nH]2)cc1	0%	i	40µM*	?	-1%
CS(=O)(=O)N(Cc1cccnc1)C1CN(C(=O)Nc2ccc3c(c2)OCCO3)C1	i	35µM*	6%	i	2%
COc1ccc(-c2cc(-c3cn[nH]c3)c3cncn3c2)cn1	-27%[88.5 µM]	i	?	?	-3%[70.6 µM]
COc1cccc(C(=O)N2CC(Oc3ccccc3-c3nc(-c4ccccc4)no3)C2)c1	-20%	?	20µM*	?	-8%
COc1ncccc1-c1cc2c(nc1OC)nc(CCc1ccccc1)n2C	-19%[88.5 µM]	i	?	?	-9%[70.6 µM]
COc1ccc(CN2CCNc3cc(Nc4ccccc4)ncc3C2)cc1O	5%[88.5 µM]	i	100µM*	79µM*	-12%[70.6 µM]
O=C(NCCc1ccc(Cl)cc1)c1ccc2nnc(-c3cc[nH]c3)n2c1	-3%	·	?	?	·
Cc1nn(-c2ccc(C(C)(C)C)cc2)c(C)c1[C@@H]1C=C[C@@H](NCc2ccco2)C1	4%[88.5 µM]	50µM*	11µM*	?	-30%[70.6 µM]
CCC[C@H]1CN(C(=O)CCc2ccccc2C)C[C@@H]1N	i	i	-8%	-27%	-2%
CCc1cccc(NC(=O)Cn2c(-c3ccccc3)nc(C)c(CCO)c2=O)c1	-6%	i	?	?	-14%
O=C(NCc1cccc(C(F)(F)F)c1)C1CCN(Cc2ccccc2-c2ccccc2F)CC1	·	·	25µM*	?	·
COc1ccc(CN2CCOc3nc(-c4cccc(NC(C)=O)c4)ncc3C2=O)cc1	-1%[88.5 µM]	i	100µM*	?	-20%[70.6 µM]
O=C(Cc1ccc(F)cc1)N1CCCN(c2ccnc3ccnn23)CC1	i	·	-24%	-32%	·
Fc1ccccc1Nc1cnc2ccc(-n3ccnc3)nn12	-18%[88.5 µM]	i	?	?	-11%[70.6 µM]
Cc1cc(C)cc(C(=O)NC(Cc2ccccc2)C(=O)N2CCN(c3ccccn3)CC2)c1 (centres undefined)	3%	i	?	?	-7%
O=C(Cc1cccc(O)c1)N1CC(CNc2ccccc2)C2(C1)CN(c1ccccc1)C2 (centres undefined)	-42%[88.5 µM]	i	32µM*	22µM*	-18%[70.6 µM]
N#Cc1cccnc1Oc1ccccc1CN1CCCCC1	5%[11.5 µM]	i	-9%	-21%	-8%
CN1CCC(Oc2ccc(C(=O)NCCc3ccccn3)cn2)CC1	-11%	40µM*	-8%	-11%	-1%
O=C1CCCN1CCN1CCOc2c(O)cc(-c3csc4ccccc34)cc2C1	4%	i	45µM*	?	2%
O=C(NCc1ccccc1)C1CCCCN1Cc1ccc(-c2ccsc2)cc1 (centres undefined)	-1%	·	?	?	·
Cn1ncc2c(C(=O)NCc3ccc4c(c3)OCO4)cc(-c3ccccc3C(F)(F)F)nc21	·	·	35µM*	?	·
SMILES	GPT2 inhibitor	FLuc inh	HEK293 tox	NIH3T3 tox	NPR1 antag
Cc1ccc2nc(C3CCN(Cc4ccc(-c5cccs5)cc4)CC3)[nH]c(=O)c2c1	-12%	i	35µM*!	?	-22%
COc1ccc2nc3n(c2c1)[C@@H](CNC(=O)c1ccccc1)COC3	i	i	i	?	1%[70.6 µM]
CC1=C[C@@H](CNC(=O)Cn2cnnn2)[C@H](C(C)C)C[C@H]1Cc1nc2ccc(C)cc2[nH]1	i	i	89µM*	?	-23%[70.6 µM]
CCOc1cccc2c1OC[C@@H]1CN(CC)C(=O)CCN(C(=O)COc3ccccc3)[C@H]21	·	·	-25%	?	·
Fc1ccc(-c2nnc3ccc(N4CCN(c5ccccn5)CC4)nn23)nc1	0%[88.5 µM]	i	-6%[172 µM]	?	-2%[70.6 µM]
Cc1nn2c(c1-c1ccccc1-c1ccccc1)N(C(=O)C1CCOCC1)CCC2	0%[88.5 µM]	i	-10%[172 µM]	?	3%[70.6 µM]
COc1cc2c(cc1-c1cccc(C(F)(F)F)c1)OCC(C)(C)CC2CO (centres undefined)	·	·	32µM*	28µM*	·
O=S(=O)(c1cc(F)cc(F)c1)N1CCCC(Cn2c(C3CC3)nc3cccnc32)C1 (centres undefined)	i	i	?	40µM*	6%
Cc1ccc(-c2c(C(=O)NCc3ccccn3)nc3sccn23)cc1	i	·	79µM*	?	·
O=[S+]([O-])(Nc1cc(-c2ccccn2)nn1-c1ccccc1)c1ccccc1	i	·	-33%	?	·
Cc1cnc(-c2ccccc2)n1CCNS(=O)(=O)c1ccccc1	5%	i	3%	-8%	5%
C=CCOc1c(OC)ccc2c1CN(CC1CC1)C(=O)CCN2C[C@@H](O)COCc1ccccc1	·	·	45µM*	?	·
CCCc1noc(-c2cn(C3CCN(C(=O)c4ccc(F)c(F)c4)CC3)nn2)n1	-6%	i	?	13µM*	-24%
COc1cc(OC)cc(C(=O)N[C@@H]2CN(c3ncccn3)C[C@H]2CO)c1	1%	i	i	i	2%
O=C(NC1CCCCC1)c1ccc2oc(-c3ccccn3)nc2c1	-1%[88.5 µM]	·	i	-4%[138 µM]	·
Cc1ccc(Nc2ccnc(N3CCC(C(=O)Nc4ccccc4Cl)CC3)n2)cc1	0%	·	?	40µM*	·
CCO[C@H]1CN(C(=O)CCc2nc3c(C)c(C)ccc3[nH]2)C[C@@H]1O	-2%[11.5 µM]	i	-3%	1%	8%
